Assay [1] in a line: ATG_PXRE_CIS: Attagene CIS-FACTORIAL HepG2 Assay for human Pregnane X Receptor Element (PXRE) (AID 2282957). The note with it: HepG2 Attagene CIS-FACTORIAL PXRE reporter, mRNA; actives raise or lower the signal. In outline: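 HepG2 cells transiently transfected with cis-element-driven multiplexed reporter units; after 24 h chemical exposure, reporter mRNA measured by RT-PCR, 6-FAM labelling, HpaI digestion and capillary electrophoresis. Bidirectional fitting relative to DMSO.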

Assay [2] in a line: ATG_PPRE_CIS: Attagene CIS-FACTORIAL HepG2 Assay for human Peroxisome Proliferator-activated Response Element (PPRE) (AID 2282958). The note with it: HepG2 PPRE cis-element reporter, Attagene transcription factor profiling; actives raise or lower the signal. In outline:
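Measured endpoint: PPRE-controlled reporter mRNA, detected by RT-PCR and capillary electrophoresis fluorescence, from transiently transfected HepG2 cells 24 h after dosing. Curves fitted in both directions using DMSO baseline.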

Assay [3] can be described thus: ATG_RORE_CIS: Attagene CIS-FACTORIAL HepG2 Assay for human RAR-related Orphan Receptor Element (RORE) (AID 2282959). Conditions: HepG2 Attagene cis-factorial RORE reporter, mRNA; actives raise or lower the signal. In outline:
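Transiently transfected HepG2 reporter cells were treated 24 h. Reporter transcripts were detected by RT-PCR and capillary electrophoresis, with bidirectional fitting against DMSO.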

The nature of assay [4]: ATG_Sox_CIS: Attagene CIS-FACTORIAL HepG2 Assay for human SRY-box transcription factor (SOX) (AID 2282960). Conditions: HepG2 Attagene cis-factorial SOX reporter, mRNA; actives raise or lower the signal. In outline: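 Gain- or loss-of-signal endpoint, fitted bidirectionally with DMSO as negative control. Based on reporter mRNA from transfected HepG2 cells harvested 24 h post-treatment and quantified via RT-PCR and capillary electrophoresis.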

For assay [5], the target named is Transcription factor Sp1 (Homo sapiens) (UniProt P08047). As to the kind of experiment: ATG_Sp1_CIS: Attagene CIS-FACTORIAL HepG2 Assay for human Specificity Protein 1 (Sp1) (AID 2282961). The note with it: HepG2 Sp1 cis-reporter transcription, actives raise or lower the signal. Summed up:
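Endpoint reflects endogenous Sp1 transcriptional activity, not an exogenous fusion protein: HepG2 cells with transfected cis-regulated reporters, 24 h dosing, RT-PCR/capillary electrophoresis mRNA read-out, DMSO-normalised bidirectional fit.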

A short description of assay [6]: ATG_SREBP_CIS: Attagene CIS-FACTORIAL HepG2 Assay for human Sterol Regulatory Element Binding (SREBP) (AID 2282962). Conditions: HepG2 Attagene cis-factorial SREBP reporter, mRNA; actives raise or lower the signal. Summed up: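 HepG2 cells transiently transfected with multiplexed cis-element reporter units report endogenous transcription factor activity. After 24 h of chemical exposure, reporter mRNA was quantified by RT-PCR, 6-FAM labelling, HpaI digestion and capillary electrophoresis; bidirectional fits used DMSO as baseline.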

Assay [7] has as its target Signal transducer and activator of transcription 3 (Homo sapiens) (UniProt P40763). As to the kind of experiment: ATG_STAT3_CIS: Attagene CIS-FACTORIAL HepG2 Assay for human Signal Transducer and Activator of Transcription 3 (STAT3) (AID 2282963). The note with it: HepG2, Attagene cis-factorial STAT3 reporter transcription; actives raise or lower the signal. Summed up: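 HepG2 cells transiently transfected with cis-element-driven multiple reporter transcription units; after 24 h chemical exposure, reporter mRNA measured by RT-PCR, 6-FAM primer-extension labelling, HpaI digestion and capillary electrophoresis. Bidirectional fitting versus DMSO baseline.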

Assay [8] is described as follows: ATG_TA_CIS: Attagene CIS-FACTORIAL HepG2 Assay for human TA Basal Promoter (AID 2282964). The note with it: HepG2 Attagene CIS-factorial TA basal promoter reporter; actives raise or lower the signal. Summed up:
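Background-control readout: TA basal promoter reporter mRNA, fitted in both directions relative to DMSO. Measured by RT-PCR and capillary electrophoresis 24 hours after treating HepG2 human liver cells transiently carrying multiplexed cis-regulated reporter constructs.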

A short description of assay [9]: ATG_TCF_b_cat_CIS: Attagene CIS-FACTORIAL HepG2 Assay for human T-Cell-Factor with beta-catenin (TCF/b-cat) (AID 2282965). Conditions: HepG2 TCF/beta-catenin cis-reporter transcription, actives raise or lower the signal. Summed up: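 In this cis-format system, transfected HepG2 cells report endogenous transcription factor activity. Readout after 24 h exposure is reporter transcript abundance from RT-PCR and capillary electrophoresis, analysed for gain or loss of signal versus DMSO.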

Assay [10] can be described thus: ATG_TAL_CIS: Attagene CIS-FACTORIAL HepG2 Assay for human TAL Basal Promoter (AID 2282966).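 Further: background control endpoint measuring basal TAL promoter reporter mRNA not a specific factor.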 The note with it: HepG2 Attagene cis-factorial TAL promoter reporter; actives raise or lower the signal. Summed up:
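HepG2 cells transiently transfected with multiplexed cis-promoter reporter units, dosed 24 h. Reporter mRNA quantified by RT-PCR, 6-FAM labelling, HpaI digestion and capillary electrophoresis; TAL basal promoter serves as background control, fitted bidirectionally versus DMSO.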

The source made the active and inactive calls. How the source made its calls: active means hit-call score of the fitted dose curve at least 0.9, where 1 is the maximum; inactive means score below 0.9.

The term AC50 denotes the midpoint of the concentration-response curve, whichever way the signal moves.

Sequence of Signal transducer and activator of transcription 3 (Homo sapiens) (P40763 whole entry, looked up): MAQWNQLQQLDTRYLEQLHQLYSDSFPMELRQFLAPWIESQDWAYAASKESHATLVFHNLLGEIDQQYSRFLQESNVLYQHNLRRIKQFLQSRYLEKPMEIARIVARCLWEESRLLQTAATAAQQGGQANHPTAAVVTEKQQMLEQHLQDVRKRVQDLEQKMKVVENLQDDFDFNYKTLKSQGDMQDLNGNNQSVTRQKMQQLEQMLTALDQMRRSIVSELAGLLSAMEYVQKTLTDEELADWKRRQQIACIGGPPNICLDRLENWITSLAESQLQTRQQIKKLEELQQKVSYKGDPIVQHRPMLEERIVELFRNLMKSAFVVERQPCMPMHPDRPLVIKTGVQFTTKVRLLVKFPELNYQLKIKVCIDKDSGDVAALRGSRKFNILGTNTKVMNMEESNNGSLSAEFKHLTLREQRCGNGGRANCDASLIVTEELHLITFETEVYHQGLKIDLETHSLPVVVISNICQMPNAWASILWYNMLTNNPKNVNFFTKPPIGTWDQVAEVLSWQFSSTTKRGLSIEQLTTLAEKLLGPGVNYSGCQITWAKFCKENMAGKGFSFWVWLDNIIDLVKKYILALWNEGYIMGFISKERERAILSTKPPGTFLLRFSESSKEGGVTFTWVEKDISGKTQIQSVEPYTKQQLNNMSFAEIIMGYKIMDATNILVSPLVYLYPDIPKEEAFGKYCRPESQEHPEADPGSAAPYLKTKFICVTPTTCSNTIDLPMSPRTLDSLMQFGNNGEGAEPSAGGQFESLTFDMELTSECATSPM
Sequence of Transcription factor Sp1 (Homo sapiens) (P08047 whole entry, looked up, the tested form may be a part): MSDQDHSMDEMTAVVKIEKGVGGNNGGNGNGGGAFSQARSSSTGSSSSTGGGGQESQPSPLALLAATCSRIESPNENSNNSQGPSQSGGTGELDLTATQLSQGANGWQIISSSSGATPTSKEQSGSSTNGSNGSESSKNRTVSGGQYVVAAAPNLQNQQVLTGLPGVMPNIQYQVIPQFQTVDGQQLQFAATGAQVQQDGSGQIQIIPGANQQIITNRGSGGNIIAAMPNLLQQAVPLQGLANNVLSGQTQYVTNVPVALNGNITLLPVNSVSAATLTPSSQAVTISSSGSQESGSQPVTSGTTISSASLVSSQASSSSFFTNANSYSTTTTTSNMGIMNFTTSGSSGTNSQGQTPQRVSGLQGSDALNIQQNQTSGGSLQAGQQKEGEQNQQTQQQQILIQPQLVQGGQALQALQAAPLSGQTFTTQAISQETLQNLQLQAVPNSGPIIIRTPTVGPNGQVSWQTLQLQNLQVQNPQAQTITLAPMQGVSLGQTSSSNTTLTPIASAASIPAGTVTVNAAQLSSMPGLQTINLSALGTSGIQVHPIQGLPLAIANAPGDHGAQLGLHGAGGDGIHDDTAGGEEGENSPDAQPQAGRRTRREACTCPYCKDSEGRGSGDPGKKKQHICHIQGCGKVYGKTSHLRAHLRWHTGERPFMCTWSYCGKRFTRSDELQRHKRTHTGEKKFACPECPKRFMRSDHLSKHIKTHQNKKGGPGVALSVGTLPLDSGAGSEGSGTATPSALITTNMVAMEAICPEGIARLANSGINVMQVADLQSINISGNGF

With `CCCCCCC(CO)CCCC` (stereo unspecified), the AC50 in assay [1] is 33.4 µM (active). The result in assay [2], in assay [3], in assay [4], in assay [5], in [6] and in assay [7] was inactive. Besides, the compound was called inactive in [8], in [9] and in assay [10].

In the case of `CCC(=O)O[C@@H]1C[C@H]2CC[C@]1(C)C2(C)C`, the outcome in assay [1], in assay [2], in assay [3], in assay [4], in assay [5] and in [6] was inactive. Further, the compound was classed as inactive in assay [7], in [8] and in assay [9].

Regarding `C=CCOC(=O)CCCCCC`, the compound was classed as inactive in assay [1], in assay [2], in assay [3], in assay [4], in assay [5] and in assay [6]. Also, the outcome in assay [7], in assay [8] and in [9] was inactive.

In the case of `CCCCCCCCCCCCCCN(CCO)CCO`, the figures for the AC50 in assay [1], in assay [5] and in assay [6] were 2.92 µM (active), 11.1 µM (active) and 7.35 µM (active), respectively. The result in assay [2], in [3], in assay [4], in [7], in assay [8] and in [9] was inactive. The compound was called inactive in assay [10].

For `CC(=O)CC(=O)Nc1ccc(C)cc1C`, the outcome in assay [1], in assay [2], in assay [3], in [4], in [5] and in [6] was inactive. In addition, the compound was classed as inactive in assay [7], in [8], in [9] and in assay [10].

Consider `NC1CCCCC1N` (stereo unspecified), for which the compound was called inactive in assay [1], in [2], in [3], in assay [4], in assay [5] and in assay [6]. In addition, the compound was classed as inactive in assay [7], in [8], in assay [9] and in assay [10].

Take `CCCCN(CCCC)C(=O)N(CCCC)CCCC`: the AC50 in [1] was 0.753 µM (active); in assay [2] it was 61 µM (active); in assay [4], 52.2 µM (active); in assay [5] it was 46.8 µM (active); in assay [6], 54.6 µM (active); in [8], 25.5 µM (active). In addition, the AC50 in assay [9] was 60.6 µM (active); in [10] it was 50.2 µM (active). Further, the call in assay [3] and in assay [7] was inactive.

Turning to `CCCC(=O)OC(C)(C)Cc1ccccc1`, the AC50 in [1] is 27 µM (active); in [2], 178 µM (active). In addition, the compound was called inactive in [3], in assay [4], in assay [5], in assay [6], in assay [7] and in assay [8]. Besides, in assay [9], the compound was called inactive.

`CCCC[O][Al]([O]CCCC)[O]CCCC`: the compound was classed as inactive in [1], in assay [2], in assay [3], in assay [4], in assay [5] and in assay [6]. Further, the call in [7], in [8], in assay [9] and in assay [10] was inactive.

Regarding `CCCSc1ccc2nc(NC(=O)OC)[nH]c2c1`, the result in assay [1], in assay [2], in [3], in assay [4], in assay [5] and in assay [6] was inactive. The outcome in assay [7], in assay [8], in [9] and in assay [10] was inactive.

As for `CC(O)C1CCCCC1` (stereo unspecified), the compound was called inactive in assay [1], in [2], in [3], in assay [4], in assay [5] and in assay [6]. Besides, the compound was classed as inactive in [7], in [8], in assay [9] and in assay [10].

For the compound `CCCCCCCCSCCO`, the AC50 in assay [1] was 25 µM (active). Also, the compound was classed as inactive in [2], in assay [3], in assay [4], in assay [5], in assay [6] and in assay [7]. The call in assay [8], in assay [9] and in assay [10] was inactive.

Consider `CCCCCCCCCCCCCCCC(=O)OC/C=C(C)/C=C/C=C(C)/C=C/C1=C(C)CCCC1(C)C`, for which the AC50 in [1] was 3.09 µM (active). Besides, the compound was classed as inactive in [2], in assay [3], in assay [4], in assay [5], in [6] and in [7]. Also, the compound was called inactive in assay [8] and in assay [9].

On to `CCCC(O)C(O)CO` (stereo unspecified), for which the outcome in assay [1], in assay [2], in assay [3], in assay [4], in assay [5] and in assay [6] was inactive. Also, the compound was classed as inactive in assay [7], in assay [8], in assay [9] and in assay [10].

Regarding `CCCCC(CC)COC(C)=O` (stereo unspecified), the compound was classed as inactive in [1], in [2], in [3], in assay [4], in assay [5] and in assay [6]. In addition, the compound was classed as inactive in [7], in assay [8], in [9] and in assay [10].

`CC(C)(N=C=O)c1cccc(C(C)(C)N=C=O)c1`: the AC50 in [1] was 13.1 µM (active). Further, the call in assay [2], in assay [3], in assay [4], in assay [5], in [6] and in assay [7] was inactive. Moreover, the compound was classed as inactive in [8], in assay [9] and in assay [10].

Regarding `Cc1ccc(C)o1`, the outcome in assay [1], in assay [2], in assay [3], in [4], in [5] and in [6] was inactive. Moreover, the outcome in [7], in assay [8], in [9] and in [10] was inactive.

Consider `CCOc1ccccc1O`, for which the compound was classed as inactive in [1], in [2], in assay [3], in [4], in assay [5] and in [6]. Further, the compound was called inactive in [7], in assay [8], in assay [9] and in [10].

`Nc1ccc(Cl)c([N+](=O)[O-])c1`: the AC50 in [1] was 37.6 µM (active). Besides, the call in [2], in assay [3], in [4], in [5], in assay [6] and in [7] was inactive. In addition, the result in assay [8], in [9] and in [10] was inactive.

Turning to `O=C1CCCC=CCCCCCCCCCC1`, the AC50 was 9.05 µM (active) in [1], 48.8 µM (active) in assay [5] and 49.3 µM (active) in assay [9]. For the same compound, the outcome in assay [2], in assay [3], in [4], in assay [6], in assay [7] and in assay [8] was inactive. The call in [10] was inactive.

As to `CC=Cc1ccc(OC)c(OC)c1`, the AC50 in assay [1] is 19.5 µM (active). Also, the call in assay [2], in assay [3], in assay [4], in assay [5], in assay [6] and in assay [7] was inactive. For the same compound, the compound was classed as inactive in [8], in [9] and in assay [10].

Consider `CCCCCc1ccco1`, for which the values for the AC50 in assay [1] and in assay [9] were 4.15 µM (active) and 70 µM (active), respectively. Moreover, the compound was classed as inactive in assay [2], in assay [3], in assay [4], in assay [5], in assay [6] and in assay [7]. Also, the compound was called inactive in assay [8] and in assay [10].

Regarding `C=CC(=C)CCCC(C)(C)OC(C)=O`, the compound was classed as inactive in assay [1], in [2], in assay [3], in assay [4], in assay [5] and in [6]. Further, the compound was called inactive in assay [7], in assay [8], in assay [9] and in [10].

Consider `O=Cc1ccccc1S(=O)(=O)O`, for which the outcome in [1], in assay [2], in assay [3], in [4], in assay [5] and in assay [6] was inactive. Moreover, the compound was called inactive in assay [7], in assay [8], in assay [9] and in assay [10].

For `C[Si]1(C)O[Si](C)(C)O[Si](C)(C)O1`, the AC50 in assay [1] is 32.5 µM (active). Also, the outcome in [2], in assay [3], in [4], in [5], in assay [6] and in [7] was inactive. Besides, the compound was called inactive in assay [8], in [9] and in assay [10].

Values taken from PubChem BioAssay (EPA / NIEHS).
